Measured values as given in PubChem BioAssay AID504408 (Broad Institute, 2011).
Among all 300,000 compounds or so, about 5,200 (1.7%) were called active.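 The calls were made as follows: active = mean replicate activation of at least 50% with a set share of replicates each reaching 50%; inconclusive = only one of those two conditions met; inactive = mean below 50% and too few replicates reaching it.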 For the sample, actives were picked, then their nearest neighbours and some compounds at random.

assay: HSF-1 response element luciferase induction – NIH3T3-HGL cells, MG132 stress, luminescence, single point, primary screen (AID 504408); conditions: NIH3T3-HGL HSF-1 luciferase reporter, MG132, 8 h; at 9 µM; stronger effect = higher value; 100% = twice DMSO control signal;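 also: 0% = median of the neutral control wells and 100% = twice that signal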

activation, inactive:
Cc1nc(=O)c(-c2ccccc2)c(C)n1-c1ccc(Br)cc1 1.48%
COc1ccc(CNC(=O)C(=O)N2CCC3(CC2)OCCN3S(=O)(=O)c2ccc(C)cc2)cc1 2.08%
CCCc1cc(=O)[nH]c2nnc(SCC(=O)Nc3nnc(SCC)s3)n12 -4.43%
O=C1CC(c2ccccc2)CC(O)=C1C=NCCN1CCOCC1 (configuration not stated) -5.8%
Cc1nnc(N/N=C/c2ccccn2)[nH]c1=O -18.5%
CCCCn1c(N)c(N(CC)C(=O)c2ccc(N(C)S(=O)(=O)c3ccc(C)cc3)cc2)c(=O)[nH]c1=O -9.17%
CCOC(=O)N1CCN(Cc2nc3cc(NC(C)=O)ccc3n2C)CC1 -12.5%
CC(C)COc1ccc(C(=O)OCC(=O)NCCC2=CCCCC2)cc1 -2.4%
CC1(c2ccc(Cl)cc2Cl)NC(=O)N(CC(=O)Nc2cccnc2Cl)C1=O (configuration not stated) -7.46%
CC(Sc1nn(-c2ccc(Cl)cc2)c(=S)s1)C(=O)NCC1CCCO1 (configuration not stated) 3.22%
CCN(CC(=O)Nc1c(F)cccc1F)C(=O)C1CCC1 -4.88%
Cc1cccc(C)c1OCCN1CCOCC1 3.56%
Cc1csc(NC(=O)c2ccc(-c3ccc(Cl)cc3Cl)o2)n1 3.06%
Cc1onc(C(=O)NCc2ccc(F)cc2)c1[N+](=O)[O-] 8.38%
O=C(Nc1ccccc1)Nc1ccccc1C(=O)NCc1ccco1 25.4%
CC(=O)c1sc(NC(=O)CCCOc2ccccc2C)nc1C 35.1%
O=[N+]([O-])c1ccc(S(=O)(=O)Nc2cccc(-c3ccc(N4CCCC4)nn3)c2)cc1 -7.69%
COc1ccc(C(=O)NCC2CCCN2S(=O)(=O)c2cccs2)cc1OC (configuration not stated) -9.4%
CCc1c(C)sc(NC(=O)c2cccs2)c1C(N)=O 39.5%
CCC(=O)Nc1ccc(C(=O)Nc2cccc(OC)c2)cc1 11.2%
CCCCn1c(N)c(N(CCC(C)C)C(=O)CC2OC(=O)c3ccccc32)c(=O)[nH]c1=O (configuration not stated) -3.07%
COC(=O)C(C)Oc1ccc2c(c1)O/C(=C\c1cccc(Br)c1)C2=O (configuration not stated) -3.63%
CCOC(=O)c1sc(-c2cccc([N+](=O)[O-])c2)cc1N 24.4%
Cc1ccc(C(=O)OCC(=O)N2CC(C)CC(C)C2)cc1S(=O)(=O)N1CCCCC1 (configuration not stated) 1.62%
Cc1ccc(CNS(=O)(=O)CCNC(=O)c2ccccc2)cc1 -0.388%
O=C(c1ccccc1F)N1CCN(S(=O)(=O)c2ccc(Br)cc2)CC1 -5.95%
Cc1ccc(OCCNC(=O)CN2C(=O)NC3(CCCC3)C2=O)cc1 2.14%
C=CCOc1ccc(/C=C2/C(=O)ON=C2C)cc1OCC -6.38%
Cc1ccc(S(=O)(=O)N2CCN(C(=O)c3ccc(-n4cncn4)c([N+](=O)[O-])c3)CC2)cc1 -21.4%
CC(C)(C)c1ccc(C(=O)NCc2ccco2)cc1 -17.1%
COCCn1c(SCC(=O)Nc2cc(Cl)ccc2OC)nc2c(c1=O)SC(C)C2 (configuration not stated) -0.138%
CCOC(=O)c1cc(C(C)C)sc1NC(=O)COC(=O)c1nccnc1N -14.3%
S=C(Nc1cccc(Cl)c1)Nc1ccc2cn[nH]c2c1 20.2%
O=C(COc1ccccc1F)Nc1nc(-c2ccccn2)cs1 -13.1%
Cc1cc(=O)[nH]c(SCC(=O)Nc2ccc(Br)cc2)n1 2.91%
Cc1cc(C)c(C)c(S(=O)(=O)Nc2cccnc2)c1C -8.55%
O=C(COC(=O)c1cccc(Cl)c1)Nc1ccc2[nH]c(=O)[nH]c2c1 9.55%
N#Cc1cccc(OC(=O)c2ccc3c(=O)n4c(nc3c2)CCC4)c1 -0.984%
CC1CCC(NC(=O)C2c3ccccc3C(=O)N2Cc2ccc3c(c2)OCO3)CC1 (configuration not stated) -8.55%
COC(=O)c1c(NC(=O)CSc2nncs2)sc2c1CCCCC2 17.2%
CCOC(=O)C1C(=O)NC(N2CCN(c3ccccc3)CC2)=NC1c1ccco1 (configuration not stated) -4.78%
COc1cc(C(=O)N(C)Cc2cccc(OC)c2OC)ccc1OCC(=O)Nc1cccc(C(F)(F)F)c1 -3.36%
COC(=O)c1ccc(COC(=O)C2CCN(S(=O)(=O)c3c(Cl)cccc3Cl)CC2)o1 -1.35%
Cc1cc(C)cc(N(CC(=O)NCCSCc2ccco2)S(C)(=O)=O)c1 9.37%
CCCn1c(CCNc2nc(-c3ccc(OC)cc3)cs2)nc2ccccc21 3.73%
Cc1cc(NC(=O)CSC2=NS(=O)(=O)c3cc(Cl)ccc3N2)no1 1.14%
O=C(NCc1ccccc1Cl)C(=O)NCC1CCCN1S(=O)(=O)c1cccs1 (configuration not stated) 4.38%
CCCCCC(=O)N1CCN(S(=O)(=O)c2ccc3c(c2)OCCCO3)CC1 -14%
O=C1CN(c2nc(-c3ccccc3)c3cc(Br)ccc3n2)c2ccccc2N1 -21.4%
Cc1ccc(C)c(NC(=O)COC(=O)Cn2c(C)csc2=O)c1 -8.55%
CCOC(=O)/C(C#N)=C/c1ccc(N2CCN(Cc3ccccc3)CC2)cc1 -3.55%
COc1ccc(CNC(=O)C2CCCC2)cc1 -6.99%
CC(Oc1ccc(F)cc1)C(=O)Nc1cc(S(=O)(=O)N2CCOCC2)ccc1N1CCN(C)CC1 (configuration not stated) -1.39%
O=C(O)C1C2C=CC(C2)C1C(=O)NCc1ccccc1 (configuration not stated) -13%
CCOC(=O)C1=C(CN2CCc3ccccc32)NC(=O)NC1c1cccc([N+](=O)[O-])c1 (configuration not stated) 39.3%
CCCn1c(SCC(N)=O)nnc1C(C)C 1.36%
COc1ccc(OC)c(S(=O)(=O)N2CCCC(C(=O)N3CCC(C(N)=O)CC3)C2)c1 (configuration not stated) -0.348%
CC(C)(C)S(=O)(=O)c1ccccc1-c1noc(-c2ccccc2)c1C(N)=O -2.64%
CCC(C)N(C(=O)CSc1ncnc2c1cnn2-c1ccccc1)C1CCS(=O)(=O)C1 (configuration not stated) -5.54%
Cc1cccc(C(=O)NCC(=O)OCC(=O)N2CC3(C)CC2CC(C)(C)C3)c1 (configuration not stated) 15.9%
NC(=O)COC(=O)/C=C/c1ccc2ccccc2n1 -46.9%
Cc1sc2ncnc(N3CCC(C(=O)NNC(=O)c4ccc(F)cc4)CC3)c2c1C -17.9%
CCNc1nc(NCC)nc(N/N=C/c2ccc(O)c(OC)c2)n1 -8.51%
CCN1C(=O)[C@@H]2[C@@H](c3ccc(-c4ccc(OC)cc4)c(OC)c3)N3CCC[C@@]3(C(=O)OC)[C@@H]2C1=O 14.7%
O=C(COC(=O)c1cnccn1)Nc1ccc(Cl)cc1C(F)(F)F -12.3%
O=C(NCCC1CCCCN1S(=O)(=O)c1ccc(Cl)cc1)C(=O)NCc1ccco1 (configuration not stated) 22.8%
Cc1onc(C(=O)Nc2ccc3c(c2)OCO3)c1[N+](=O)[O-] 10.2%
C#CCOc1ccccc1/C=C1/C(=O)ON=C1C -2.14%
CC(OC(=O)CNC(=O)c1ccco1)C(=O)Nc1ccc(Cl)cn1 (configuration not stated) 0.765%
O=C(O)c1cccc(S(=O)(=O)Nc2ccc(O)cc2Sc2nc3ccccc3s2)c1 1.08%
Cc1ccc(SCCC(=O)OCC(=O)Nc2ncc(Cl)cc2Cl)cc1 1.1%
O=[N+]([O-])c1ncc(Br)cc1Nc1ccccc1 -4.85%
CCOc1ccccc1Nc1ccc2nonc2c1[N+](=O)[O-] -13.1%

activation, active:
Cc1nnnn1/C(=C\c1ccccc1)C(=O)OCC(=O)N1CC2(C)CC1CC(C)(C)C2 (configuration not stated) 82.4%
Cc1cccc(NC(=S)NC(=O)c2ccc(Br)o2)c1 78.6%
Cc1cc2nc(SCCN3CCOCC3)[nH]c2cc1C 53.2%
CCOC(=O)c1sc(C)c2c1NC(C)(c1cccc3ccccc13)NC2=O (configuration not stated) 97.8%
COc1ccc(-c2cc(C(=O)Nc3ccccc3O)c3ccccc3n2)cc1 65.5%
CCCCOC(=O)CCCc1ccc([N+](=O)[O-])cc1[N+](=O)[O-] 65%
CC1Cc2ccccc2N1C(=O)CSc1nc2ccccc2o1 (configuration not stated) 67.8%
Cc1ccc(OCc2nc3ccccc3n2C)cc1 75.6%
N#Cc1ccc(C2N=C(c3ccccc3)NO2)cc1 (configuration not stated) 56.2%
Cc1ccc2nnn(Cc3cccc(C(C)(C)C)c3O)c2c1 59.9%
Cc1onc(NC(=O)c2ccc([N+](=O)[O-])o2)c1Br 52.4%
Cn1c(CN2CCOCC2)nc2cc(NC(=O)c3ccc(Cl)cc3)ccc21 70%
S=C1NC(c2ccccc2)=NCN1c1ccc(Br)cc1 55%
CC(=O)NC(Cc1c[nH]c2ccccc12)C(=O)O (configuration not stated) 56%
Cc1c(CNCCc2ccccc2)c(C(=O)O)c(C)n1-c1ccccc1 60.5%
CCOC(=O)/C=C/C(=O)OCC(=O)NC(c1ccccc1)c1ccccc1 177%
COc1ccccc1/C=N/Nc1nc(C)c(C(C)=O)s1 55.9%
C/C(=N\Nc1nc2ccccc2[nH]1)c1cccs1 106%
CC(Oc1ccc(Cl)cc1)C(=O)OCC(=O)Nc1ncc(Cl)cc1Cl (configuration not stated) 83.9%
